Many of the other results were omitted from the sample, so hits are more common in it than they were.
DT40 TDP1 no CPT – qHTS for Inhibitors of human tyrosyl-DNA phosphodiesterase 1 (TDP1): qHTS in cells in absence of CPT | DT40 Tdp1-/- hTDP1 cells, no CPT, ATP luminescence, 48 h | Potency, µM (doses to about 46.2 µM), without a hit: at the top dose activity change, negative = growth inhibition, actives largely listed as inhibitors | 15% of 420,000 active | AID 686978, 2013; also: potency is read from the fitted curve at half-maximal effect; nearly all actives have a fitted effect of over 55% in size
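Growth kinetics read by CellTiter-Glo luminescence after ≥48 hr at 37 °C. Cells: DT40 Tdp1-/- stably carrying human TDP1, 400 per well, compound exposure in the absence of CPT (DMSO vehicle).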
IL-1B inflam inh – inhibitors of inflammasome signaling (IL-1 beta secretion) | THP-1 LPS/ATP IL-1B secretion, AlphaLISA, 16 h; active compounds read low | activity change, % at 57.5 µM | 4.7% of 360,000 active; in the data active = activity change below about -50%; inconclusive = mostly about -30% to -49%
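Secreted IL-1B measured by AlphaLISA bead assay after 16 h compound exposure of THP-1 cells; compounds (final up to 57.5 uM) added 1 h before LPS (250 ng/mL) and ATP (1.25 mM) stimulation; lower signal means less secretion.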
ALOX12 inh – ALOX12 (human) lipoxygenase inhibition; P18054; purified 12hLO, xylenol orange hydroperoxide absorbance; Potency, µM (titrated, usually from 108 µM), without a hit: top-dose activity change, negative = inhibition, most hits filed as inhibitors; 1.1% of 580,000 active; AID 1671190; also: potency is read from the fitted curve at half-maximal effect
Target sequence (P18054 whole entry, looked up): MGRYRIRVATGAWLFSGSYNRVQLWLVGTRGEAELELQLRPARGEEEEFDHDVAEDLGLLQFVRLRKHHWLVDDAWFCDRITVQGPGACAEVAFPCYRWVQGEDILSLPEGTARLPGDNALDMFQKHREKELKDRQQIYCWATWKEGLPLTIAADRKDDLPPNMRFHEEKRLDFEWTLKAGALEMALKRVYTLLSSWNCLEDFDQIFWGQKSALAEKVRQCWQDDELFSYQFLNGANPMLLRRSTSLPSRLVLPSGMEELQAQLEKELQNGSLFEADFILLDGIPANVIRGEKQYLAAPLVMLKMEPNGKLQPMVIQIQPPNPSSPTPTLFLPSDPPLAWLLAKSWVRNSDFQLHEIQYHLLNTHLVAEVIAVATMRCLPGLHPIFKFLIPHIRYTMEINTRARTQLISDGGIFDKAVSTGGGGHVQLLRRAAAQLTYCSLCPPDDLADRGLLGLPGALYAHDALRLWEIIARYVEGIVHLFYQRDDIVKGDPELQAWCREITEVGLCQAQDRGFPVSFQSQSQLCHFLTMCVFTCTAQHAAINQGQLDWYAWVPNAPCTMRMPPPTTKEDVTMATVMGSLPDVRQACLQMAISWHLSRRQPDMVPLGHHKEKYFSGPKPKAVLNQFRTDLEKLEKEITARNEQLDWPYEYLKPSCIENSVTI
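Purified human 12hLO at 150 nM in 25 mM Hepes, 0.01% Triton X-100, pH 7.0, preincubated 15 min at room temperature with compound. Reaction started with 40 uM arachidonic acid, 30 min at room temperature. Hydroperoxide measured by Fe-xylenol orange, 573/405 nm absorbance ratio.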
DT40 TDP1 CPT – DT40-hTDP1 cell growth loss with CPT. chicken DT40 Tdp1-/-;hTDP1 cells + 20 nM CPT, ATP luminescence, 48 h. Potency, µM (doses to about 46.2 µM), inactives show at the top dose activity change, negative = growth inhibition, hits mostly inhibitors. 12% of 420,000 active; also: potency is read from the fitted curve at half-maximal effect; nearly all actives have a fitted effect of over 55% in size
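Cell growth measured by CellTiter-Glo luminescence after a minimum 48 h, 37 C compound exposure with 20 nM CPT in Tdp1-knockout DT40 cells stably expressing hTDP1, seeded 400/well; qHTS titration format.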
HT1080NT lethal – kills 2HG-producing HT-1080-NT fibrosarcoma cells | HT-1080-NT fibrosarcoma viability, CellTiter-Glo ATP luminescence, 48 h | Potency, µM (series often up to 46.1 µM), for inactives: top-dose activity, negative = less viability, hits mostly cytotoxic | 1.6% of 360,000 active | AID 686970;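 also: NT is the 2HG producing partner of a matched IDH1 knockdown line; potency is read from the fitted curve at half-maximal effect; 0% = DMSO-treated cells and -100% = media-only wells without cells; nearly all actives have a fitted effect of over 55% in size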
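Viability by CellTiter-Glo luminescence after 48 h compound exposure at 37C of HT-1080-NT cells (750/well, RPMI, 5% FBS). % activity scaled between DMSO wells and medium-only wells, then curve-fitted and categorized by curve class.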
HT1080 IDH1KD tx – toxicity to HT-1080 IDH1 knockdown cells (counter line); HT-1080 IDH1 knockdown viability, ATP luminescence, 48 h; Potency, µM (doses to about 46.1 µM), without a hit: at the top dose activity, negative = toxicity, hits mostly cytotoxic; 2% of 360,000 active;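 also: potency is read from the fitted curve at half-maximal effect; 0% = DMSO wells and -100% = cell-free medium wells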
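Assay cells: HT-1080 with IDH1 knockdown, 750 per well, RPMI/5% FBS. Exposure: 48 h at 37 °C following 2 h pre-incubation. Read: CellTiter-Glo luminescence; fitted concentration-response, curve class assigned.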
* marks the source's active call; other numbers are inactive results; i = inactive; ? = inconclusive; . = no result shown; [ ] = remark or other dose. Unless noted, calls follow the shape of the dose curve; as a rule, active = well fitted curve in the direction sought with a large enough effect; inconclusive = small, poorly fitted or top-dose-only effect, or another doubt; inactive = no such curve, though single readings can be large; an effect the other way counts as inactive or inconclusive. Unless noted, % is scaled to controls: 0 for no effect and ±100 for the full control effect.

SMILES	DT40 TDP1 no CPT	IL-1B inflam inh	ALOX12 inh	DT40 TDP1 CPT	HT1080NT lethal	HT1080 IDH1KD tx
Cc1ccccc1OCC(O)Cn1c2ccccc2c2ccccc21 (stereo not given)	?	-84.9*	-22.2%	?	?	?
CCOc1ccc(C2c3[nH]c4ccccc4c3CCN2C(=O)CCC2CCCC2)cc1 (stereo not given)	18.4µM*	.	0.0%	20.6µM*	.	.
COc1ccc(C(=O)N(Cc2ccco2)Cc2ccc(C)o2)cc1	20.6µM*	.	?	20.6µM*	.	.
COc1cccc(C(C)(O)c2nc(-c3cc(F)cc(F)c3)cs2)c1 (stereo not given)	23.1µM*	-15.5	-25.9%	?	23.1µM*	?
O=C(NCC(=O)N(c1ccccc1)C(C(=O)NC1CCCCC1)c1cccnc1)c1ccco1 (stereo not given)	-0.2%	17.3	-8.9%	17.2%	13.8%	15.6%
Cn1c(=O)c2[nH]c(CN3CCN(c4ccc(F)cc4)CC3)nc2n(C)c1=O	.	.	4.4%	.	.	.
Cc1ccc(NC(=O)CN(C)S(=O)(=O)c2ccc(Br)s2)cc1F	?	-62.5*	-42.5%	2.3%	-11.1%	-10.9%
CCOc1ccccc1N=c1oc2cc(O)ccc2cc1C(=O)NCC1CCCO1 (stereo not given)	?	0.0	-15.3%	11.2µM*	?	?
O=C(Nc1nc(-c2ccccc2)cs1)C1CCCCN1S(=O)(=O)c1ccccc1 (stereo not given)	23.1µM*	-8.3	-17.7%[57.4 µM]	25.9µM*	?	?
CCOC(=O)N1CCN(C(=O)Cn2nc(C)n3nc(-c4ccc(OC)cc4)cc3c2=O)CC1	?	4.4	-27.1%	?	5.6%	16.2%
NC(=O)c1ccsc1NC(=O)COc1ccc2c(c1)CCC2	.	.	-2.7%	.	.	.
O=C(NC1CCCCC1)C(c1ccccc1)n1c(=O)c(-c2cc3ccccc3[nH]2)nc2ccccc21 (stereo not given)	?	-68.8*	-10.8%	?	-26.8%	?
Cc1c(C(=O)N(C)C2CCCCC2)sc2ncnc(N3CCN(c4ccccc4)CC3)c12	14.6µM*	-16.3	-7.1%	13µM*	?	?
CCCCC(=O)Nc1oc2c(C)cccc2c(=O)c1-c1ccc(OC)cc1	.	.	-1.5%	.	.	.
CN(CC1CCOCC1)S(=O)(=O)c1ccc(F)cc1	.	.	39.7%	.	.	.
CCCCOc1ccc(C2C(=O)N(C3CCCCC3)CC(=O)N2CCCC)cc1 (stereo not given)	?	.	-22.9%	?	.	.
COc1ccc(C)cc1Cn1c(S(C)(=O)=O)nc2ccccc21	20.6µM*	15.6	?	16.4µM*	?	-30.3%
COc1cc(C(=O)NC(C)c2cccc3ccccc23)cc(OC)c1OC (stereo not given)	20.6µM*	-56.7*	?	?	-2.8%	0.2%
O=C(/C=C/c1cccc([N+](=O)[O-])c1)NC(=S)Nc1ccc(CN2CCOCC2)cc1	18.4µM*	-94.0*	-22.2%	16.4µM*	5.4%	-0.1%
CC(CCc1ccccc1)NC(=O)Cc1cccc2ccccc12 (stereo not given)	.	.	1.1%	.	.	.
COc1ccc(Cl)cc1-n1cnc2cc(C(=O)N3CCSCC3)ccc2c1=O	.	.	-2.2%	.	.	.
Cc1c(C)n(Cc2ccc(F)cc2)c2ccc(C(=O)N3CCN(c4ccc(F)cc4)CC3)cc12	23.1µM*	.	0.0%	20.6µM*	.	.
COc1ccc(-c2noc(N3CCCC(C(=O)Nc4cc(F)ccc4F)C3)n2)cc1 (stereo not given)	18.4µM*	-0.1	11.9%	?	-0.6%	1.5%
CCCCNC(=O)c1ccc(NC(=O)c2ccncc2)cc1	.	.	54.0%	.	.	.
O=C1C=C(C#Cc2ccc(Oc3ccccc3)cc2)C[C@@H](c2ccc(F)cc2)C1	11.6µM*	-79.8*	0.0%	16.4µM*	?	?
SMILES	DT40 TDP1 no CPT	IL-1B inflam inh	ALOX12 inh	DT40 TDP1 CPT	HT1080NT lethal	HT1080 IDH1KD tx
CCOc1nc(C#N)nc(N2CCCCC2)n1	14.6µM*	-92.2*	0.0%	20.6µM*	-9.1%	-11.2%
CCc1cc2c(=O)nc3n(c2s1)Cc1ccccc1/C3=C(/O)c1ccccc1Cl	8.2µM*	-15.7	-36.2%	8.2µM*	0.4%	-1.6%
CCOC(=O)Cn1c(=O)c2c(nc(Br)n2Cc2ccc(Cl)cc2)n(C)c1=O	9.2µM*	18.5	.	13µM*	3.9%	-12.2%
Cc1ccccc1SCC(=O)Nc1cc(S(=O)(=O)N2CCOCC2)ccc1N1CCOCC1	?	-29.5	11.6%	16.4µM*	13.6%	0.0%
CCCN(CC1CCOC1)S(=O)(=O)c1cccc(F)c1 (stereo not given)	.	.	-12.8%	.	.	.
CNC(=O)C(NC(=O)c1c(F)cccc1F)C(C)C (stereo not given)	.	.	-12.8%	.	.	.
Cc1cnc(C2CC2)n1C1CCN(S(=O)(=O)c2ccc(C#N)cc2)CC1	.	.	35.9%	.	.	.
O=C(NCc1cccs1)C1CN(Cc2ccccc2)C(=O)N1 (stereo not given)	.	.	2.3%[176 µM]	.	.	.
COc1cc2c(cc1OC)C(c1ccc(-c3ccc(Cl)c(Cl)c3)o1)=NCC2	1.84µM*	-59.3*	?	4.11µM*	?	23.1µM*
CCOc1cc(/C=C2\CCC/C(=C\c3cc(Cl)c(O)c(OCC)c3)C2=O)cc(Cl)c1O	6.51µM*	-99.8*	?	?	7.31µM*	5.8µM*
COc1ccc(NC(=O)CN2C(=O)C(C)Oc3ccc(C)cc32)cc1 (stereo not given)	-7.2%	-18.0	-2.4%	5.8%	?	20.6µM*
O=S(=O)(Nc1ccc(NS(=O)(=O)c2ccccc2)c2ccccc12)c1ccccc1	?	-4.6	-19.0%	-16.8%	-4.0%	-20.7%
COc1cc(C(=O)N2CCC(C(=O)Nc3cccc(C(C)=O)c3)CC2)cc(OC)c1OC	?	-6.2	-4.4%	?	1.4%	-0.3%
COC(=O)c1sccc1NC(=O)c1cccc(F)c1	-7.9%	13.8	7.3%	-15.3%	1.1%	-5.1%
Cc1cc(C)c(C)c(S(=O)(=O)N2CCN(C(=O)c3cc(=O)[nH]c4ccccc34)CC2)c1C	13µM*	0.0	-16.1%	?	?	?
COCCn1cnc2c1c(=O)n(CC(=O)Nc1ccccc1OC(F)F)c(=O)n2Cc1ccccc1	.	.	80.0%	.	.	.
O=C(c1ccncc1)N1CCCC1c1nc(CCOCC2CCCC2)no1 (stereo not given)	.	.	49.3%	.	.	.
CCc1ccc(S(=O)(=O)Nc2ccc(O)c3ccccc23)cc1	6.51µM*	-15.6	0.0%	6.51µM*	-19.1%	-8.1%
Cc1cc(NC(=O)c2ccc(Cl)o2)no1	.	.	0.0%	.	.	.
